In PubChem BioAssay (Tox21):
Results filed as inconclusive are left out. Where a call stands in place of a potency, no number is given. Activity calls are given as the source filed them. The call rests on the fitted dose curve; in most records, active means well fitted activation curve with a large enough effect in the signal ratio in the repeat runs (not every such curve was filed as active); inconclusive means weak or mixed curves, or effect the other way; inactive means flat fitted curve, though single readings scatter; the % refers to the signal ratio.

target: Estrogen receptor beta (Homo sapiens) (UniProt Q92731); test: qHTS assay to identify small molecule agonists of the estrogen receptor beta (ER-beta) signaling pathway (AID 1259377); details: ER-beta-UAS-bla HEK293T, beta-lactamase FRET ratio, 16 h; series mostly up to 92.4 µM
Sequence (Q92731 whole entry, looked up): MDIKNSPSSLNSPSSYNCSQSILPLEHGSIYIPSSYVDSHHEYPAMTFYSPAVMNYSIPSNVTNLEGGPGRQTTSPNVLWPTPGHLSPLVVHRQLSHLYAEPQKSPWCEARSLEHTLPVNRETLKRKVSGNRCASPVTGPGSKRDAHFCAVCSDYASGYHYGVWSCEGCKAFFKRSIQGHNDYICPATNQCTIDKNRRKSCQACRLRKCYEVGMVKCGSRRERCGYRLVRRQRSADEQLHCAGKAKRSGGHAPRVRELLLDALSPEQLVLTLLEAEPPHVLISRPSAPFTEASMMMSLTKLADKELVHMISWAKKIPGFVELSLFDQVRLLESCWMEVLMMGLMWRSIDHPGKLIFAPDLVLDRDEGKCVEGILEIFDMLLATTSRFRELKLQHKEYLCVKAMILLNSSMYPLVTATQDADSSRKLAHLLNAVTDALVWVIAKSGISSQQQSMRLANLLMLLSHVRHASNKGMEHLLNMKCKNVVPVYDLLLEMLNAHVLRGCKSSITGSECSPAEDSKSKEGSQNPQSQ
Text: U.S. Tox21 Program National Center for Advancing Translational Sciences [NCATS] NIH Chemical Genomics Center [NCGC] U.S. Environmental Protection Agency [EPA] National Institutes of Environmental Health Sciences [NIEHS] National Toxicology Program [NTP] U.S. Food and Drug Administration [FDA] Tox21 Assay Overview: Estrogen receptor (ER), a nuclear hormone receptor, plays an important role in development, metabolic homeostasis and reproduction. Two subtypes of ER, ER-alpha and ER-beta, have similar expression patterns with some uniqueness in both types. Endocrine disrupting chemicals (EDCs) and their interactions with steroid hormone receptors like ER causes disruption of normal endocrine function. To identify the compounds that activate ER signaling, an ER beta-UAS-bla GripTite cell line (Life technologies, Madison, WI, USA) containing a beta-lactamase reporter gene under the control of an Upstream Activator Sequence (UAS) was used to screen Tox21 10K compound library.
Tox21 Assay Protocol Summary: ER-beta-UAS-bla HEK293T cells were dispensed at 2,000 cells/5 uL of assay medium containing 2% charcoal stripped FBS per well into black wall/clear-bottom 1536-well plates using a Multidrop Combi (ThermoFisher Scientific, Waltham, MA) dispenser. After the assay plates were incubated at a 37C and 5% CO2 for 6 hr, 23 nL of compounds dissolved in DMSO, positive controls or DMSO only was transferred to the assay plate by a Pintool station (Kalypsys, San Diego, CA). The plates were incubated at 37C and 5% CO2 for 16 hr. Then 1 uL of LiveBLAzerTM B/G FRET substrate was added using a BioRAPTR FRD (Flying Reagent Dispenser, Aurora Discovery, San Diego, CA). After the plates were incubated at room temperature for 2 hours, fluorescence intensity was measured by an Envision plate reader (PerkinElmer, Shelton, CT).

Compound	Potency
OC(CCN1CCCCC1)(c1ccccc1)C1CCCCC1 (stereo not given)	inactive
Cc1ccc(C(N)=O)cc1N	inactive
CC(=O)NCCCS(=O)(=O)O	inactive
O=CNc1ccccc1	inactive
OCCC1CCCCN1 (stereo not given)	inactive
c1ccc(OCc2ccc(CCCN3CCOCC3)cc2)cc1	inactive
C=Cc1c(C)c2cc3[nH]c(cc4nc(cc5nc(cc1[nH]2)C(C)=C5CCC(=O)O)C(CCC(=O)O)=C4C)c(C)c3C=C	inactive
N=C(N=C(N)N)N1CCOCC1	inactive
C=CCCCCCC	inactive
CC(C)(C)c1cc(O)c(C(C)(C)C)cc1O	inactive
CC(=O)CC(=O)c1ccccc1	inactive
CCOC(=O)[C@H](CCc1ccccc1)N[C@H]1CCc2ccccc2N(CC(=O)O)C1=O	inactive
O=C(O)c1cn(C2CC2)c2cc(Cl)c(F)cc2c1=O	inactive
NCc1ccccc1	inactive
CCCc1ccccc1	inactive
Nc1nc(CC(=O)O)cs1	inactive
CCN(CC)CCc1nc(-c2ccccc2)no1	inactive
CNS(=O)(=O)Cc1ccc2[nH]cc(CCN(C)C)c2c1	inactive
Cc1ccc(C(C)c2ccc(C)c(C)c2)cc1C	inactive
CCCC(C)C	inactive

Compound	Potency
O=C(O)C1CCC(C(=O)O)CC1 (stereo not given)	inactive
O=c1c2ccccc2nnn1CCl	inactive
Cc1cc(CC(=O)O)c(C)n1-c1ccc(Cl)cc1	inactive
CC(CN)CCCN (stereo not given)	inactive
O=C(Cl)c1ccc([N+](=O)[O-])cc1	inactive
Cc1ccc(O)c([C@H](CCN(C(C)C)C(C)C)c2ccccc2)c1	inactive
CCCCCOC(=O)COc1cc(N2C(=O)C3=C(CCCC3)C2=O)c(F)cc1Cl	inactive
CCOc1cc(OCC)c(C(=O)CCC(=O)O)cc1OCC	inactive
ClC(Cl)(Cl)c1ccc(C(Cl)(Cl)Cl)cc1	inactive
O=C(NN1CCCC1)NS(=O)(=O)c1ccc(Cl)cc1	inactive
Nc1ccc(C(=O)N2CC3CC(CN(Cc4ccccc4)C3)C2)cc1	inactive
c1ccc(-c2nc[nH]c2-c2ccccc2)cc1	inactive
C[C@H](CCC(=O)O)[C@H]1CC[C@H]2[C@@H]3[C@H](O)C[C@@H]4C[C@H](O)CC[C@]4(C)[C@H]3CC[C@]12C	inactive
CCCCOC(=O)c1ccccc1C(=O)OCC(CC)CCCC (stereo not given)	inactive
CC[C@]12CCCN3CCc4c(n(c5ccccc45)C(=O)C1)[C@@H]32	inactive
CCN(CC)CCNC(C(=O)OCCC(C)C)c1ccccc1 (stereo not given)	inactive
CCCCCCCCC(CO)CCCCCC (stereo not given)	inactive
O=C(/C=C/c1ccc(O)c(O)c1)O[C@@H]1C[C@](O)(C(=O)O)C[C@@H](O)[C@H]1O	inactive
CC[C@@H]1C[C@H](N(Cc2cc(C(F)(F)F)cc(C(F)(F)F)c2)C(C)=O)c2cc(C(F)(F)F)ccc2N1C(=O)OC(C)C	inactive
CC1(C)CCC(C)(C)c2cc(NC(=O)c3ccc(C(=O)O)cc3)ccc21	inactive
